Data published in ChEMBL document CHEMBL1961873, “Compounds: GSK PKIS; Assays: Nanosyn kinase panel” (2012).

Each compound was assayed against RAC-beta serine/threonine-protein kinase (Homo sapiens) (UniProt P31751). Settings: at 0.1 µM.
RAC-beta serine/threonine-protein kinase (Homo sapiens), sequence (P31751 whole entry): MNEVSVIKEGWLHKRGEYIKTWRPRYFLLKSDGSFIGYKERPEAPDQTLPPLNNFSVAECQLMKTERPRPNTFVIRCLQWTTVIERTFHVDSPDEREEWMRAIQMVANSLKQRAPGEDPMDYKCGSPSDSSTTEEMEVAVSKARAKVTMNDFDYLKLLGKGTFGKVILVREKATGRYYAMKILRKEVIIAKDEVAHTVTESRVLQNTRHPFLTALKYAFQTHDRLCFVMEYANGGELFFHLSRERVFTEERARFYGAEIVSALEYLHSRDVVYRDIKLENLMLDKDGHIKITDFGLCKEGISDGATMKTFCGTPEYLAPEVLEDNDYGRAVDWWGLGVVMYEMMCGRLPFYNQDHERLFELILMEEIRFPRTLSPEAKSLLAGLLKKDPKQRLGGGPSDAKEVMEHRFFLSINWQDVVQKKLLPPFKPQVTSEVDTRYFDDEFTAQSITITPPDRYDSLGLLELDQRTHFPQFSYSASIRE

Compared with `COc1ccccc1Nc1ncc(-c2ccccc2)o1`, `Cn1cc(C=C2C(=O)Nc3cccnc32)c2ccccc21` is higher in inhibition: 0.6% for the first, 1.08% for the second.

Compared with `CN(C)c1cc2c(Nc3ccc4nc(Cc5ccccc5)[nH]c4c3)ncnc2cn1`, `[O-][S+]1CCN(Cc2ccc(-c3ccc4ncnc(Nc5ccc(OCc6ccccc6)c(F)c5)c4c3)o2)CC1` is higher in inhibition: 2.3% for the first, 2.53% for the second.

First: CCn1c(-c2nonc2N)nc2c(N3CCCC3)nccc21
Second: CCn1c(-c2nonc2N)nc2c(C#CC(C)(C)O)nc(CN3CCCC3)cc21
The inhibition of the first is lower: -3.12% for the first, 10% for the second.

First: CC1=C(C(=O)Nc2ccc3[nH]ncc3c2)C(c2ccc3ccccc3c2)CC(=O)N1 (stereo unspecified)
Second: CC1=C(C(=O)Nc2ccc3[nH]ncc3c2)C(c2ccc(Cl)c(Cl)c2)CC(=O)N1 (stereo unspecified)
The inhibition of the first is lower: 0.74% for the first, 1.11% for the second.

Compared with `CNC(=O)c1cncc(/C=C/c2c(Cl)cccc2Cl)c1`, `O=C1NC(=O)C(c2ccccc2Cl)=C1Nc1cccc(O)c1` is higher in inhibition: -2.93% for the first, 1.74% for the second.

Going from `Cc1ccc(NC(=O)c2ccnc(N3CCCC3)c2)cc1-c1ccc(C(=O)NCC2CC2)cc1` to `NS(=O)(=O)c1ccc(N/N=C2\C(=O)Nc3ccc(C(=O)NCCc4c[nH]cn4)cc32)cc1`, the inhibition rises from -1.45% to 3.41%.

Compared with `O=C1NC(=O)C(N2CCc3ccccc32)=C1c1ccc(Cl)cc1`, `COc1cc2c(cc1Nc1nc(N3CCc4ccccc43)c3cc[nH]c3n1)N(C(=O)CN(C)C)CC2` is lower in inhibition: 1.7% for the first, 0.6% for the second.

Going from `COc1cc2ncn(-c3cc(OCc4ccccc4C(F)(F)F)c(C(N)=O)s3)c2cc1OC` to `COc1cc2ncn(-c3cc(O[C@H](C)c4ccccc4Cl)c(C(N)=O)s3)c2cc1OC`, the inhibition rises from -2.6% to 2.49%.

Going from `Nc1nc(-c2ccccn2)c(-c2ccc3ncccc3n2)s1` to `NC(=O)c1ccc(-c2nc(-c3ccccn3)c(-c3ccc4c(c3)OCO4)[nH]2)cc1`, the inhibition rises from 1.1% to 1.27%.

Compared with `O=C(Nc1n[nH]c2nc(-c3ccco3)c(Br)cc12)C1CC1`, `CN1CCC(C(=O)Nc2n[nH]c3nnc(-c4ccccc4)cc23)CC1` is higher in inhibition: 2.1% for the first, 3.48% for the second.

First: COc1ccc(-c2ccncc2)cc1C(N)=O
Second: COc1cc2ncn(-c3cc(O[C@@H](C)c4ccccc4Cl)c(C(N)=O)s3)c2cc1OC
The inhibition of the first is lower: 0.41% for the first, 1.65% for the second.

Going from `Nc1ncnc2occ(-c3ccc(NC(=O)Nc4cc(C(F)(F)F)cc(C(F)(F)F)c4)cc3)c12` to `CS(=O)(=O)CCNCc1ccc(-c2ccc3ncnc(Nc4ccc(OCc5cccc(F)c5)c(C(F)(F)F)c4)c3c2)o1`, the inhibition rises from 1.95% to 2.87%.

Going from `Cc1nn(C)c2cc(N(C)c3ccnc(Nc4cccc(S(N)(=O)=O)c4)n3)ccc12` to `NC(=O)c1cccc(Nc2nccc(Nc3cccc4[nH]ncc34)n2)c1`, the inhibition falls from 1.6% to -3.71%.

Compared with `Nc1nc(-c2ccc3c(c2)C(=Cc2cc(Br)c(O)c(Br)c2)C(=O)N3)cs1`, `CC(C)=Cc1cccc2c1/C(=N/Nc1ccc(S(N)(=O)=O)cc1)C(=O)N2` is higher in inhibition: -2.78% for the first, 0.76% for the second.

First: CC(=O)Nc1cccc(C#Cc2cncnc2Nc2ccc(OCc3cccc(F)c3)c(Cl)c2)n1
Second: Fc1cccc(COc2ccc(Nc3ncnc4sc(-c5cccs5)cc34)cc2Cl)c1
The inhibition of the first is lower: -1.3% for the first, -0.49% for the second.

Going from `COC(=O)Nc1nc2cc(Oc3ccc(NC(=O)Nc4cccc(C(=O)O)c4)cc3)ccc2[nH]1` to `Fc1cccc(COc2ccc(Nc3ncnc4cc(-c5ccc[nH]5)sc34)cc2Cl)c1`, the inhibition rises from -3.47% to -2.34%.

In the case of `N#Cc1c(NC(=O)c2cccc3ccccc23)sc2c1CCCC2`, the inhibition is reported as 1.74%.

The compounds below were run against RAC-beta serine/threonine-protein kinase (Homo sapiens) (UniProt P31751). Settings: at 1 µM.

Compared with `COc1ccccc1Nc1ncc(-c2ccccc2)o1`, `Cn1cc(C=C2C(=O)Nc3cccnc32)c2ccccc21` is lower in inhibition: 2.82% for the first, 1.6% for the second.

Compared with `CN(C)c1cc2c(Nc3ccc4nc(Cc5ccccc5)[nH]c4c3)ncnc2cn1`, `[O-][S+]1CCN(Cc2ccc(-c3ccc4ncnc(Nc5ccc(OCc6ccccc6)c(F)c5)c4c3)o2)CC1` is lower in inhibition: 2.71% for the first, 0.9% for the second.

Compared with `CCn1c(-c2nonc2N)nc2c(N3CCCC3)nccc21`, `CCn1c(-c2nonc2N)nc2c(C#CC(C)(C)O)nc(CN3CCCC3)cc21` is higher in inhibition: -0.45% for the first, 55.5% for the second.

Going from `CC1=C(C(=O)Nc2ccc3[nH]ncc3c2)C(c2ccc3ccccc3c2)CC(=O)N1` (stereo unspecified) to `CC1=C(C(=O)Nc2ccc3[nH]ncc3c2)C(c2ccc(Cl)c(Cl)c2)CC(=O)N1` (stereo unspecified), the inhibition rises from 1.1% to 1.63%.

Going from `CNC(=O)c1cncc(/C=C/c2c(Cl)cccc2Cl)c1` to `O=C1NC(=O)C(c2ccccc2Cl)=C1Nc1cccc(O)c1`, the inhibition rises from -2.77% to 1.48%.

First: Cc1ccc(NC(=O)c2ccnc(N3CCCC3)c2)cc1-c1ccc(C(=O)NCC2CC2)cc1
Second: NS(=O)(=O)c1ccc(N/N=C2\C(=O)Nc3ccc(C(=O)NCCc4c[nH]cn4)cc32)cc1
The inhibition of the first is lower: -1.55% for the first, 1.59% for the second.

Compared with `O=C1NC(=O)C(N2CCc3ccccc32)=C1c1ccc(Cl)cc1`, `COc1cc2c(cc1Nc1nc(N3CCc4ccccc43)c3cc[nH]c3n1)N(C(=O)CN(C)C)CC2` is lower in inhibition: 2.85% for the first, 1.42% for the second.

Going from `COc1cc2ncn(-c3cc(OCc4ccccc4C(F)(F)F)c(C(N)=O)s3)c2cc1OC` to `COc1cc2ncn(-c3cc(O[C@H](C)c4ccccc4Cl)c(C(N)=O)s3)c2cc1OC`, the inhibition rises from -2.54% to 2.19%.

Going from `Nc1nc(-c2ccccn2)c(-c2ccc3ncccc3n2)s1` to `NC(=O)c1ccc(-c2nc(-c3ccccn3)c(-c3ccc4c(c3)OCO4)[nH]2)cc1`, the inhibition falls from 1.5% to 1.16%.

Compared with `O=C(Nc1n[nH]c2nc(-c3ccco3)c(Br)cc12)C1CC1`, `CN1CCC(C(=O)Nc2n[nH]c3nnc(-c4ccccc4)cc23)CC1` is lower in inhibition: 2.15% for the first, 1.57% for the second.

First: COc1ccc(-c2ccncc2)cc1C(N)=O
Second: COc1cc2ncn(-c3cc(O[C@@H](C)c4ccccc4Cl)c(C(N)=O)s3)c2cc1OC
The inhibition of the first is higher: 2.06% for the first, 1.94% for the second.

First: Nc1ncnc2occ(-c3ccc(NC(=O)Nc4cc(C(F)(F)F)cc(C(F)(F)F)c4)cc3)c12
Second: CS(=O)(=O)CCNCc1ccc(-c2ccc3ncnc(Nc4ccc(OCc5cccc(F)c5)c(C(F)(F)F)c4)c3c2)o1
The inhibition of the first is higher: 2.09% for the first, 0.73% for the second.

First: Cc1nn(C)c2cc(N(C)c3ccnc(Nc4cccc(S(N)(=O)=O)c4)n3)ccc12
Second: NC(=O)c1cccc(Nc2nccc(Nc3cccc4[nH]ncc34)n2)c1
The inhibition of the first is higher: 2.15% for the first, -1.08% for the second.

First: Nc1nc(-c2ccc3c(c2)C(=Cc2cc(Br)c(O)c(Br)c2)C(=O)N3)cs1
Second: CC(C)=Cc1cccc2c1/C(=N/Nc1ccc(S(N)(=O)=O)cc1)C(=O)N2
The inhibition of the first is lower: -0.83% for the first, 0.93% for the second.

Going from `CC(=O)Nc1cccc(C#Cc2cncnc2Nc2ccc(OCc3cccc(F)c3)c(Cl)c2)n1` to `Fc1cccc(COc2ccc(Nc3ncnc4sc(-c5cccs5)cc34)cc2Cl)c1`, the inhibition rises from -0.21% to 0.01%.

First: COC(=O)Nc1nc2cc(Oc3ccc(NC(=O)Nc4cccc(C(=O)O)c4)cc3)ccc2[nH]1
Second: Fc1cccc(COc2ccc(Nc3ncnc4cc(-c5ccc[nH]5)sc34)cc2Cl)c1
The inhibition of the first is lower: -2.42% for the first, -1.49% for the second.

Compound `N#Cc1c(NC(=O)c2cccc3ccccc23)sc2c1CCCC2` has an inhibition of 2.41%.
